The source of these data is PubChem BioAssay (Tox21).

A short description of assay [1]: qHTS assay to identify small molecule agonists of the estrogen receptor alpha (ER-alpha) signaling pathway in the presence of an antagonist - cell viability counter screen (AID 1259386).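 Further: cells exposed to compounds for 22 h at 37 °C before the viability read; nearly all actives have a fitted effect of over 30% in size.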 Further: potency means the concentration at half of the fitted maximal effect. In a few lines: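 Viability counter screen using VM7Luc4E2 (full-length ER-alpha, four ERE-luciferase). The cells were treated with compounds alongside ICI-182,780 10.0nM for 22hr, and live-cell protease fluorescence was quantified with CellTiter-Fluor.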
On the technique in general: Quantitative high-throughput screening tests each substance at several concentrations.

Assay [2] concerns the target Progesterone receptor (Homo sapiens) (UniProt P06401). Briefly: qHTS assay to identify small molecule agonists of the progesterone receptor (PR) signaling pathway (AID 1346784; calls by dose curve; further: on the % scale 0 is the no-effect control and ±100 the full control effect; nearly all actives have a fitted effect of over 30% in size). The gist of the method:
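Compounds were tested for PR agonism in HEK 293T cells bearing a beta-lactamase gene under UAS control. Treatment lasted 16 hr at 37C; signal came from fluorescence of a FRET substrate.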

The nature of assay [3]: qHTS assay to identify small molecule antagonists of the progesterone receptor (PR) signaling pathway - cell viability counter screen (AID 1346798). Further: series mostly up to about 92 µM; on the % scale 0 is the no-effect control and ±100 the full control effect; nearly all actives have a fitted effect of over 50% in size. In a few lines: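 Following a 4 hr attachment, PR-UAS-bla HEK293T cells in charcoal-stripped FBS medium were exposed to compounds with R5020 for 16 hr; CellTiter-Glo was added and luminescence read after 30 min at room temperature.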

A short description of assay [4]: qHTS assay to identify small molecule agonists of the progesterone receptor (PR) signaling pathway - cell viability counter screen (AID 1346799; calls by dose curve; further: on the % scale 0 is the no-effect control and ±100 the full control effect; nearly all actives have a fitted effect of over 45% in size). In a few lines: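 Here, 3,000 PR-UAS-bla HEK293T cells per well were treated with compounds for 16 hr after a 6 hr preincubation at 37C and 5% CO2; cell viability is the CellTiter-Glo luminescence signal.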
Assay [5] in a line: qHTS assay to identify small molecule antagonists of the TGF-beta/Smad signaling pathway - cell viability counter screen (AID 1346824). Further: on the % scale 0 is the no-effect control and ±100 the full control effect; nearly all actives have a fitted effect of over 50% in size. The gist of the method:
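SBE-bla HEK 293T cells, incubated overnight, then compound plus 0.25 ng/mL TGF-beta1 (stock added) for 5 hr at 37 C. Viability was read in the same wells by CellTiter-Glo luminescence after 30 min at room temperature.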

The nature of assay [6]: qHTS assay to identify small molecule agonists of the TGF-beta/Smad signaling pathway - cell viability counter screen (AID 1346829). Further: top concentration of the series differs between compounds; on the % scale 0 is the no-effect control and ±100 the full control effect; nearly all actives have a fitted effect of over 45% in size. The gist of the method:
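SBE-bla HEK 293T cells plated overnight, compound exposure 5 hr at 37 C. Viability read in the same wells by CellTiter-Glo luminescence after 30 min at room temperature, following the beta-lactamase read.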

A short description of assay [7]: qHTS assay to identify small molecule agonists of the TGF-beta/Smad signaling pathway (AID 1346859; active means well fitted activation curve with a large enough effect in the signal ratio in the repeat runs, not every such curve was filed as active; the % refers to the signal ratio; further: series mostly up to about 77 µM; on the % scale 0 is the no-effect control and ±100 the full control effect). The gist of the method:
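Each well held 4,000 SBE-bla HEK 293T cells incubated overnight before compound addition; 5 hr later the cleavable FRET substrate went on for 2 hr at room temperature, and fluorescence was read at two emissions.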

Assay [8] has as its target Thyrotropin-releasing hormone receptor (Homo sapiens) (UniProt P34981). Briefly: qHTS assay to identify small molecule antagonists of the thyrotropin-releasing hormone receptor (TRHR) signaling pathway (AID 1346877; active means well fitted inhibition curve with a large enough effect in the repeat runs, not every such curve was filed as active; further: series mostly up to about 51 µM; on the % scale 0 is the no-effect control and ±100 the full control effect). In a few lines: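 Following an 18 h incubation at 37 °C and a 2 h calcium dye load, TRHR-HEK293 cells were exposed to compound (5 min, room temperature) and challenged with TRH, 1 nM final.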

The target is the same in assay [9]. The assay is described as follows: qHTS assay to identify small molecule agonists of the thyrotropin-releasing hormone receptor (TRHR) signaling pathway (AID 1346891; calls by dose curve; further: series mostly up to about 58 µM; on the % scale 0 is the no-effect control and ±100 the full control effect). The gist of the method: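 Screening of agonists relied on calcium signalling in HEK293 cells expressing human TRHR: dye loading 2 h at 37 °C preceded compound addition and a 3-min fluorescence time course.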

A short description of assay [10]: Human pregnane X receptor (PXR) small molecule agonists, qHTS cell viability counter screen (AID 1346977). Further: nearly all actives have a fitted effect of over 50% in size. Further: potency means the concentration at half of the fitted maximal effect. In a few lines:
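Tox21 qHTS format; PXR-Luc HepG2, 2,000/well, charcoal-stripped FBS 5%. Cpd exposure 24hr. Read: CellTiter-Fluor fluorescence, multiplexed with luciferase.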

Assay [11] is described as follows: Caspase-3/7 induction in CHO-K1 cells by small molecules, qHTS cell viability counter screen (AID 1346979). Further: nearly all actives have a fitted effect of over 35% in size. Further: potency means the concentration at half of the fitted maximal effect. The gist of the method:
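CellTiter-Fluor viability check, qHTS format: wild-type CHO-K1, 16hr compound treatment, 1hr reagent incubation, fluorescence read.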

A short description of assay [12]: Caspase-3/7 induction in CHO-K1 cells by small molecules, qHTS assay (AID 1346980). Further: nearly all actives have a fitted effect of over 15% in size. Further: potency means the concentration at half of the fitted maximal effect. The gist of the method: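 Wild-type CHO-K1 cells exposed to compounds for 17hr at 37 C, 5% CO2. Caspase-3/7 activity then measured by Caspase-Glo 3/7 luminescence after 30min at room temperature.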
For assay [13], the target named is Nuclear receptor subfamily 1 group I member 2 (Homo sapiens) (UniProt O75469). The assay is described as follows: Human pregnane X receptor (PXR) small molecule agonists, qHTS assay (AID 1346982). Further: nearly all actives have a fitted effect of over 35% in size. Further: potency means the concentration at half of the fitted maximal effect. On activation: on the % scale 0 is the no-effect control and ±100 the full control effect. In a few lines: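 Compound-induced hPXR transactivation of a CYP3A4 luciferase reporter was scored in HepG2 PXR-Luc cells over 24 hr at 37 C, 5% CO2, by luminescence.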

Assay [14] concerns the target Cytochrome P450 2D6 (Homo sapiens) (UniProt P10635). The assay is described as follows: Cytochrome P450 Family 2 Subfamily D Member 6 (CYP2D6) small molecule antagonists: luciferase reporter qHTS assay (AID 1671196). Further: nearly all actives have a fitted effect of over 50% in size. Further: potency means the concentration at half of the fitted maximal effect. In a few lines:
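Each well received CYP2D6 with its proluciferin substrate and chemical, sat 10 min, then got NADPH regeneration solution for 1 h at room temperature. Luminescence in RLU served as the activity measure.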
In general terms: In a reporter assay the amount or activity of a reporter protein is the signal.

The target in assay [15] is Progesterone receptor (Homo sapiens) (UniProt P06401). Briefly: qHTS assay to identify small molecule antagonists of the progesterone receptor (PR) signaling pathway (AID 1346795; active means well fitted inhibition curve with a large enough effect in the signal ratio in the repeat runs, not every such curve was filed as active; the % refers to the signal ratio; further: potency means the concentration at half of the fitted maximal effect). In a few lines:
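In HEK293T cells bearing the PR-UAS-bla reporter, compound effects on promegestone-driven (1 nM) beta-lactamase expression are assessed after 16 hr using a fluorescent FRET substrate incubated 2 hr at room temperature.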

Assay [16] can be described thus: Caspase-3/7 induction in HepG2 cells by small molecules, qHTS cell viability counter screen (AID 1346981). Further: series mostly up to about 92 µM; on the % scale 0 is the no-effect control and ±100 the full control effect; nearly all actives have a fitted effect of over 30% in size. The gist of the method: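 Viability determined by CellTiter-Fluor fluorescence in HepG2 wells also used for the luminescent Caspase-Glo 3/7 read. Compounds were present for 16 hr at 37 C, 5% CO2 before reagent addition.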
Assay [17] is described as follows: Caspase-3/7 induction in HepG2 cells by small molecules, qHTS assay (AID 1346978). Further: nearly all actives have a fitted effect of over 15% in size. Further: potency means the concentration at half of the fitted maximal effect. In a few lines: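 Wild-type HepG2 cells, 2,000/well, settled 5 hr at 37 C and 5% CO2, then compound-treated for 17 hr; caspase-3/7 activity read by luminescent Caspase-Glo 3/7 after 30 min at room temperature.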
Assay [18] has as its target Nuclear receptor subfamily 1 group I member 2 (Rattus norvegicus) (UniProt Q9R1A7). The assay is described as follows: Rat pregnane X receptor (rPXR) activation by small molecules, qHTS assay (AID 1346983). Further: on the % scale 0 is the no-effect control and ±100 the full control effect; nearly all actives have a fitted effect of over 20% in size. The note with it: rPXR luciferase reporter cells, One-Glo luminescence, 24 h; stronger effect = higher value. The gist of the method:
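Cell-based rPXR activation assay: rPXR cells, 2,000 per well, rested 5hr at 37 C, then exposed to compounds in DMSO for 24 hr at 37 C. Luciferase activity read by One-Glo luminescence after 30 min at room temperature.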

In assay [19] the target is Nuclear receptor subfamily 1 group I member 2 (Homo sapiens) (UniProt O75469). Briefly: CYP3A4 induction through human pregnane X receptor (PXR) by small molecules, qHTS assay (AID 1346984). Further: potency means the concentration at half of the fitted maximal effect; nearly all actives have a fitted effect of over 40% in size. The gist of the method:
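Readings come from a luciferase reporter: DPX-2 cells, which are HepG2 cotransfected with PXR and a CYP3A4-promoter construct, were exposed to test compounds for 24 h at 37C before One-Glo detection.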

A number with no mark means an inactive call. Results filed as inconclusive are left out. Activity calls are given as the source filed them. Unless noted, the call rests on the fitted dose curve; in most records, active means well fitted curve in the direction sought with a large enough effect in the repeat runs; inconclusive means weak or mixed curves; inactive means no such curve, though single readings can be large; an effect the other way counts as inactive or inconclusive.

Sequence of Thyrotropin-releasing hormone receptor (Homo sapiens) (P34981 whole entry, looked up): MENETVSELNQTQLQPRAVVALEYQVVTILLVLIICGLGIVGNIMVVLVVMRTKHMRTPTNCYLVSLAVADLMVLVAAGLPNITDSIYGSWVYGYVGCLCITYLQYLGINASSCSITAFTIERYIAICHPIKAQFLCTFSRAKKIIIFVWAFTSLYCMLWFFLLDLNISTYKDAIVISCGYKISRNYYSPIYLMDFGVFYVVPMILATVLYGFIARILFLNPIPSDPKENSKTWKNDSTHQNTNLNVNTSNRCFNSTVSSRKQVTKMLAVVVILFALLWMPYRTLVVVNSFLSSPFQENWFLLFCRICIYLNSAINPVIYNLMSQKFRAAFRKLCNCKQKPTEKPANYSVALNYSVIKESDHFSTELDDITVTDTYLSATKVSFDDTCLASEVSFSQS
Sequence of Progesterone receptor (Homo sapiens) (P06401 whole entry, looked up): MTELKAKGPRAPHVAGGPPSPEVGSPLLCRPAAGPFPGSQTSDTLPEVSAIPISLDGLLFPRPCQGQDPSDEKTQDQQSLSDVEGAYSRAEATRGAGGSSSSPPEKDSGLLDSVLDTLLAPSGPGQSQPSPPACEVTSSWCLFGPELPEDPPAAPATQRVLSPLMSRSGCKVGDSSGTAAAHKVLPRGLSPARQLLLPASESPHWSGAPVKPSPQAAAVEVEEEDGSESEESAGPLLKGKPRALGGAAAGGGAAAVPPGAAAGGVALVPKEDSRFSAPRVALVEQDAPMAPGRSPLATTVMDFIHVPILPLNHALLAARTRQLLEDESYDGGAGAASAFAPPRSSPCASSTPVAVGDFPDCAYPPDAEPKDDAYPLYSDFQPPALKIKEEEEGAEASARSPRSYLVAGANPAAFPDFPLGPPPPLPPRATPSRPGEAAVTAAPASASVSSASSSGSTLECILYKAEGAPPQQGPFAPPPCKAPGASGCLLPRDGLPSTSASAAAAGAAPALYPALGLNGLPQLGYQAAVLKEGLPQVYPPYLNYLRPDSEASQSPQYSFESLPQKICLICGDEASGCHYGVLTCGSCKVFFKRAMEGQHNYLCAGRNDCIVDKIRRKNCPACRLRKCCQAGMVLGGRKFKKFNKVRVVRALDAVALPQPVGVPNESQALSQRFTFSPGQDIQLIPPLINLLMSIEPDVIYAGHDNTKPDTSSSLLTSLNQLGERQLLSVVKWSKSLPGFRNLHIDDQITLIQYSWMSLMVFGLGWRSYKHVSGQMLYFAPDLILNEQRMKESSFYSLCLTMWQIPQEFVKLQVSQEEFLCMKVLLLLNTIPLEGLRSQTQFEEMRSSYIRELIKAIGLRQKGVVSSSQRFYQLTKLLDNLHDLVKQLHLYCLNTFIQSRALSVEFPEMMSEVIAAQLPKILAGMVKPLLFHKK
Sequence of Cytochrome P450 2D6 (Homo sapiens) (P10635 whole entry, looked up): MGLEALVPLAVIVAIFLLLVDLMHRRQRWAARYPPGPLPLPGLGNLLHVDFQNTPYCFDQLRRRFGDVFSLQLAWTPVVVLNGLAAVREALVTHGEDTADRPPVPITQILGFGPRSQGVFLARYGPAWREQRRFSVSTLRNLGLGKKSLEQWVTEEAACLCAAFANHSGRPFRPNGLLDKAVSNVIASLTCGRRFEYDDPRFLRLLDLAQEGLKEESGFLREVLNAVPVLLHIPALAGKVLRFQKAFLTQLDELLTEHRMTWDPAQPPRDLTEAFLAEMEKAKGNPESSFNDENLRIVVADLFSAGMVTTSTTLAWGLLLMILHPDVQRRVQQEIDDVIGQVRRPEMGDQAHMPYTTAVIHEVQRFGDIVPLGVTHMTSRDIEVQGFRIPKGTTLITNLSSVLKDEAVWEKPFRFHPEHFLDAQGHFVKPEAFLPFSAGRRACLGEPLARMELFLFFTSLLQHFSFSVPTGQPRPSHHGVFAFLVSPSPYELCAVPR
Sequence of Nuclear receptor subfamily 1 group I member 2 (Homo sapiens) (O75469 whole entry, looked up): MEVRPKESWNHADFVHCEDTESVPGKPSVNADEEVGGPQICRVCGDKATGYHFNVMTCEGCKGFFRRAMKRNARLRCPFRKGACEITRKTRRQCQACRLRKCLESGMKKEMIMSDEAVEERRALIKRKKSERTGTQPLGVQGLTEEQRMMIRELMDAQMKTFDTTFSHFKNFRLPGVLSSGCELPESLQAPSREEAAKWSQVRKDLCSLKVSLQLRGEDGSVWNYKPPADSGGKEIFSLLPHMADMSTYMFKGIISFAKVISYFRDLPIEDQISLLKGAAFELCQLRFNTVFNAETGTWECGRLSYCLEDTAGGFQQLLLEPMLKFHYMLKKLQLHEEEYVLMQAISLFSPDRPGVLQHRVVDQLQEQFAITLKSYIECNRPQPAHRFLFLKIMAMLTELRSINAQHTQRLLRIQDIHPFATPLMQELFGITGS
Sequence of Nuclear receptor subfamily 1 group I member 2 (Rattus norvegicus) (Q9R1A7 whole entry, looked up): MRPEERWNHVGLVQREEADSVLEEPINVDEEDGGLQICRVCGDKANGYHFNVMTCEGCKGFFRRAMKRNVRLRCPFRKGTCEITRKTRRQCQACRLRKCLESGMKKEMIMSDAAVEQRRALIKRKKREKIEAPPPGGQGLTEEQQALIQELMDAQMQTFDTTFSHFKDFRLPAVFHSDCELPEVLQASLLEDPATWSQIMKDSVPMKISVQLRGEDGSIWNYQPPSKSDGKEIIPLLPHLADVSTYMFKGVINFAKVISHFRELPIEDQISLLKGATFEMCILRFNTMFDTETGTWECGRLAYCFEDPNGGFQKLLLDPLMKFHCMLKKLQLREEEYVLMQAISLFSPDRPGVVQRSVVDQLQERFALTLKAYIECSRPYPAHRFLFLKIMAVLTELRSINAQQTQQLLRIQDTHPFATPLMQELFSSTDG

For `S=c1nccc[nH]1`, the Potency entry in assay [1], in assay [2], in assay [3], in assay [4], in assay [5] and in assay [6] was “inactive” in each case. In addition, the Potency result in [7], in assay [8], in assay [10], in assay [11], in assay [12] and in [13] was “inactive” each time. In addition, the call in assay [9] was inactive. For the same molecule, in assay [14], the Potency was 31.8 µM (active).

Regarding `CC1=Nc2ccccc2C1(C)C`, the Potency entry in assay [1], in [2], in assay [4], in assay [5], in assay [6] and in assay [7] was “inactive” in each case. The Potency entry in assay [8], in [10], in [11], in assay [12] and in assay [16] was “inactive” throughout. Besides, the values for the Potency in assay [15] and in assay [14] were 30.7 µM (active) and 71.1 µM (active), respectively. Also, the outcome in [9] was inactive.

On to `OC1CCC(C2CCCCC2)CC1` (stereo not given), for which the Potency result in assay [1], in assay [2], in [3], in assay [5], in assay [6] and in [7] was “inactive” throughout. The Potency entry in [8], in assay [10], in [17], in assay [11], in assay [12] and in assay [13] was “inactive” throughout. Further, in assay [9], the molecule was called inactive. The Potency in assay [14] was 39.9 µM (active).

With `CCCCNS(=O)(=O)c1ccc(C)cc1`, the Potency entry in assay [1], in [2], in assay [3], in assay [4], in assay [5] and in assay [6] was “inactive” throughout. For the same molecule, the Potency result in assay [7], in assay [8], in [10], in assay [17], in [11] and in assay [12] was “inactive” throughout. Besides, the call in [9] was inactive.

Consider `CCCCCCCCCCCCOC(=O)c1ccc(O)cc1`, for which the Potency result in assay [1], in assay [2], in assay [3], in assay [5], in [6] and in [7] was “inactive” throughout. Further, the Potency result in [8] and in [10] was “inactive” each time. For the same molecule, the call in assay [9] was inactive. Also, the Potency is 54.9 µM (active) in assay [17], 61.6 µM (active) in assay [12], 27.5 µM (active) in [13] and 11.3 µM (active) in assay [14].

As to `Cc1cc(C)c(/C=C2\C(=O)Nc3ccccc32)[nH]1`, the Potency in assay [1] was 7.5 µM (active). Also, the Potency result in [2], in [3], in assay [4], in [6], in [7] and in assay [8] was “inactive” throughout. The Potency result in [17], in assay [11], in [13] and in assay [14] was “inactive” each time. The max activation in [18] is -0.232%.

As to `COc1ccc2cc1Oc1ccc(cc1)C[C@H]1c3c(cc4c(c3Oc3cc5c(cc3OC)CCN(C)[C@@H]5C2)OCO4)CCN1C`, the Potency is 13.3 µM (active) in assay [1]; 11.9 µM (active) in [10]; 29.8 µM (active) in [11]; 9.44 µM (active) in assay [13]; 10 µM (active) in assay [19]; 15.5 µM (active) in [14]. Moreover, the Potency result in assay [2], in [15], in assay [4], in assay [5], in assay [6] and in [8] was “inactive” in each case. For the same molecule, the Potency entry in assay [12] was “inactive”. Moreover, in assay [9], the molecule was called inactive. In assay [18], the max activation is -17.4%.
